# In the library only some 7.4% were active in any assay of this set; here they are far more common.
# ELG1 genotox = genotoxicity induction in ELG1-luciferase HEK293T cells; 1.3% of 330,000 active; AID 504466; HEK293T ELG1-luciferase reporter, luminescence, 16 h; Potency, µM (series often up to 46 µM), without a hit: top-dose activity change, positive = activation, actives largely listed as activators; further: % of control where 0% means no effect; nearly all actives have a fitted effect of over 60% in size
#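 Step 1: seed 2,000 HEK293T ELG1-luciferase cells per well. Step 2: add compound or DMSO, incubate 16 hr at 37 °C. Step 3: ONE-Glo, 30 min at room temperature, read luminescence.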
# NPC1 promoter act = NPC1 promoter activation; Potency, µM (doses to about 9.22 µM), without a hit: top-dose activation, hits mostly activators; AID 485313; Huh7 NPC1 promoter luciferase reporter, 24 h; 2.4% of 320,000 active; further: % of control where 0% means no effect; nearly all actives have a fitted effect of over 60% in size
#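 NPC1 promoter–luciferase Huh7 cells; 24 h compound; luminescence.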
# FLuc counter = inhibits or activates purified firefly luciferase, miR-21 counter-screen. P08659. 6.9% of 360,000 active. purified FLuc, Km substrates, luminescence inhibition. Potency, µM (titrated, usually from 57.5 µM), for the others: top-dose activity change, negative = inhibition, most hits filed as inhibitors;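 further: plate controls were vehicle for no effect and reference inhibitor for full effect; nearly all actives have a fitted effect of over 55% in size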
# Target sequence (P08659 whole entry, looked up): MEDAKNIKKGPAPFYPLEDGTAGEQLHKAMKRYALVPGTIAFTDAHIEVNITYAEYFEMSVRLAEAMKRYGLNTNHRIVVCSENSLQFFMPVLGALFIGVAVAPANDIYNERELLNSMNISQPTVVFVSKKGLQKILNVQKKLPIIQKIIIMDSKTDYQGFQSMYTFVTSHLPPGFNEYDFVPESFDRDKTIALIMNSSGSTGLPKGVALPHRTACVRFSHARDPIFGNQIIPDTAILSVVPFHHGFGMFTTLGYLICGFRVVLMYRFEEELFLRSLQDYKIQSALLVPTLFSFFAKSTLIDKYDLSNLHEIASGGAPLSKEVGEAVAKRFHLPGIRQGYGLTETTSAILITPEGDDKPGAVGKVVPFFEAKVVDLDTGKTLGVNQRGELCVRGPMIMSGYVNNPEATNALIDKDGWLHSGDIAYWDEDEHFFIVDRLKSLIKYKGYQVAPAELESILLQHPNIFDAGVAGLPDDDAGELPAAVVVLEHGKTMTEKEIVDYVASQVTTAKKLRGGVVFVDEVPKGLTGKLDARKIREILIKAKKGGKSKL
#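 Biochemical qHTS of compounds, final roughly 60 µM downward over six points, against 10 nM purified firefly luciferase using Km concentrations of substrates (10 uM D-luciferin, 10 uM ATP) in Tris acetate pH 7.5 buffer; luminescence output.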
# Rab9 promoter act = Rab9 promoter activation; AID 485297; Potency, µM (doses to about 9.22 µM), for the others: at the top dose activation, negative = inhibition, hits mostly activators; Huh7 Rab9 promoter-luciferase reporter, luminescence, 24 h; 2.8% of 320,000 active; further: % of control where 0% means no effect; nearly all actives have a fitted effect of over 60% in size
#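 Rab9 promoter-driven luciferase in stably transfected Huh7 cells; 1500 cells/well rested 2 h, exposed to compound in DMSO for 24 h at 37 °C, 5% CO2. Luminescence read 10 min after adding luciferase reagent at ambient temperature.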
# SMN2 splice enh = enhancers of SMN2 splice variant expression; AID 1458; 2.8% of 210,000 active; Potency, µM (top dose mostly 46.1 µM), without a hit: top-dose activity change, positive = activation, most hits filed as activators; HEK293 SMN2-luciferase splicing reporter, luminescence, 30-36 h; further: % of control where 0% means no effect; nearly all actives have a fitted effect of over 55% in size
#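 qHTS luciferase splicing reporter: luminescence rises when SMN2 exon 7 is included in transfected HEK293 cells. Compound exposure lasted 30-36 h at 37C, with 4.5 mM final sodium butyrate as control, followed by a ONE-Glo read.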
# An asterisk follows results filed as active; ? = inconclusive; / = no result shown; [ ] = dose if it differs, or a comment. The call rests on the fitted dose curve; in most records, active means well fitted curve in the direction sought with a large enough effect; inconclusive means small, poorly fitted or top-dose-only effect, or another doubt; inactive means no such curve, though single readings can be large; an effect the other way counts as inactive or inconclusive. Potency means the concentration at half of the fitted maximal effect.
SMILES,ELG1 genotox,NPC1 promoter act,FLuc counter,Rab9 promoter act,SMN2 splice enh
O=C(CCN1C(=O)/C(=C/c2cccs2)SC1=S)Nc1ccc(C(=O)O)c(O)c1,2%,-2%,17µM*,-1%,/
C=CCc1cccc2cc(C(=O)Nc3cccc(C(=O)O)c3)c(=O)oc12,9%,?,12µM*,?,/
CCSc1nc(N)c2c(C)c(C)sc2n1,9%,2%,?,2%,17%
C[N+](C)(C)C(C1=CCCC1=O)c1ccccc1 (centres undefined),/,/,/,/,-1%[9.22 µM]
O=C(Nc1cccc(NC(=O)c2cccs2)c1)c1ccc2c(c1)OCO2,-2%,10%,15µM*,7%,28%
CC(C)CC(=O)n1sc(NC(=O)c2ccccc2)nc1=O,-1%,-4%,21µM*,-6%,-6%
NC(=O)c1ccc(C(F)(F)F)cn1,-1%,-7%,1%,2%,-2%
COc1ccccc1OCC(=O)Nc1ncc(C)s1,?,1.6µM*,2.4µM*,1.8µM*,/
CCC(Sc1nc(-c2ccccc2)c(-c2ccccc2)[nH]1)C(=O)O (centres undefined),0%,-6%,1%,-1%,/
O=C1c2cc(Br)ccc2OC2C=CC=CC12 (centres undefined),13%,/,/,/,/
CC(=O)Nc1ccc2nc(NC(=O)c3ccco3)sc2c1,?,1.4µM*,11µM*,2µM*,/
C/C(=N\NC(=O)c1c(Br)c(C)nn1C)c1cccc(NC(=O)C2CCC2)c1,0%,0%,19µM*,-1%,6%
COc1ccccc1CNC(=O)CN1N=C(c2ccccc2)CCC1=O,/,/,1%,/,/
CCSc1ncnc2c1sc1nc3c(cc12)COC(C)(C)C3,?,3.5µM*,2.7µM*,2.8µM*,13µM*
COc1ccc(S(=O)(=O)Nc2cccc(-c3ccc(N4CCCCCC4)nn3)c2)cc1OC,18%,18%,6µM*,4%,/
COCCNc1oc(Cc2cccc3ccccc23)nc1C#N,-8%,-1%,3%,-10%,/
Cc1cc(C)cc(OCC(=O)Nc2nc(-c3ccccn3)cs2)c1,0%,0%,4%,-1%,/
Cc1ccc(C)n1-c1nnc(N2CCCC(C(=O)NCc3cccc(Cl)c3)C2)s1 (centres undefined),/,/,2%,/,-4%
COc1c(C)cccc1C(=O)Nc1ccc(-c2nc3ccccc3s2)c(Cl)c1,/,/,-7%,/,13%
N#CNC(N)=Nc1ccc(Cl)cc1,/,/,/,/,-14%[9.22 µM]
C=C(CCC(=O)c1ccccc1)C(=O)c1ccccc1,-16%,-4%,17µM*,-8%,-20%
CCOc1ccc(NC(=O)c2ccccc2SC)cc1,?,?,17µM*,?,/
Cc1ccc(-c2cn(-c3cccc(Cl)c3)c(S(=O)(=O)CC(=O)Nc3ccccc3F)n2)cc1,/,/,?,/,13µM*
Cc1ccc(-n2nc3c(n2)/C(=N/O)CC/C3=N\O)cc1,?,?,9.5µM*,3.2µM*,13µM*
O=C(Nc1ccc2c(c1)OCCO2)c1cc2sccc2n1Cc1ccc(F)cc1,-1%,13%,?,28%,-30%
SMILES,ELG1 genotox,NPC1 promoter act,FLuc counter,Rab9 promoter act,SMN2 splice enh
N#C/C(=C\c1ccc(-c2ccc(F)cc2F)o1)c1nc2ccccc2[nH]1,/,/,-11%,/,3%
Cc1ccc(CN2CCSc3ccc(C(=O)Nc4ccc(F)cc4F)cc32)cc1,/,/,-4%,/,?
Cc1ccc(N/N=C(\Cc2nc3ccccc3[nH]2)c2ccccc2)cc1,?,-22%,?,-12%,?
Cc1ccc(-c2csc(NC(=O)c3cccc(N4C(=O)CCC4=O)c3)n2)o1,-1%,0%,9.5µM*,-4%,-29%
COc1ccccc1C(=O)Nc1ccc2c(c1)nc1n2CCSC1,?,?,3µM*,1.8µM*,22µM*
Cc1ccccc1NC(=O)CSc1nc(-c2ccccc2)cc(=O)[nH]1,6%,-5%,-10%,-6%,/
CC(C)OC(=O)CSc1nc(N)c(C#N)cc1C#N,?,29%,0%,?,16%
Cc1ccc(-c2nc3s/c(=C\c4ccco4)c(=O)n3n2)cc1,-1%,-4%,0.76µM*,4%,0%
CCN(Cc1ccccc1)C(=O)c1ccc(CNS(=O)(=O)c2ccc(C)cc2)cc1,1%,-2%,5%,-6%,-41%
Cc1cc2ncc(-c3ncc(C(F)(F)F)cc3Cl)cn2n1,?,0.71µM*,1.3µM*,0.4µM*,1.3µM*
CCCn1c(NCc2cccc(OC)c2O)nc2ccccc21,1%,17%,?,13%,30%
CCN(CCn1cccn1)C(=O)c1cc(COc2ccc(F)c(F)c2)on1,9%,13%,?,24%,/
O=C(Nc1ccc(Nc2ccccc2)cc1)c1ccc(F)cc1,3%,16%,19µM*,12%,/
O=Cc1ccccc1OCCCOc1cccc2cccnc12,6%,22%,13µM*,23%,/
COCCCNC(=O)C(=O)Nc1cc2c3c(c1)CCN3C(=O)CC2,14%,-1%,0%,1%,/
COc1ccccc1NC(=O)CCCN1C(=O)C2CC=CCC2C1=O (centres undefined),3%,1%,2%,1%,/
Cc1cc(NS(=O)(=O)c2ccc(NC(=O)Nc3ccc4c(c3)OCO4)cc2)no1,8%,17%,?,21%,?

# Compound activity deposited in PubChem by National Center for Advancing Translational Sciences (NCATS).
